Results taken from the supplement of paper PMC13380429.

Tested on: Vero E6 infected with SARS-CoV-2
Assay: inhibition of SARS-CoV-2 cytopathic effect; higher = more antiviral protection, active = above 15
Conditions: 48 h

Measured: inhibition of SARS-CoV-2 cytopathic effect

Cc1cnc(C(=O)N[C@H]2CCCCC/C=C\[C@@H]3C[C@@]3(C(=O)NS(=O)(=O)C3CC3)NC(=O)[C@@H]3C[C@@H](Oc4nc5ccccc5c5ccccc45)CN3C2=O)cn1 [paritaprevir]
inactive: 1 nM -1.75% | 8.33 nM -2.06% | 100 nM -0.72% | 833.33 nM 0.24% | 10000 nM 1.71%

CN1CCCN=C1COC(=O)C(O)(c1ccccc1)C1CCCCC1 (stereo not given) [oxyphencyclimine]
inactive: 1 nM 2.48% | 8.33 nM 0.59% | 100 nM 0.28% | 833.33 nM 2.86% | 10000 nM -1.14%

CC[C@@]1(O)C(=O)OCc2c1cc1n(c2=O)Cc2cc3ccccc3nc2-1 [camptothecin]
inactive: 1 nM -1.27% | 8.33 nM 1.92% | 100 nM -1.93% | 833.33 nM -11.9% | 10000 nM -20.7%

Nc1nc(CC(=O)Nc2ccc(CCNC[C@H](O)c3ccccc3)cc2)cs1 [mirabegron]
inactive: 1 nM -0.75% | 8.33 nM -0.61% | 100 nM 1.85% | 833.33 nM -1.35% | 10000 nM -3.3%

CC(=O)[C@]1(O)Cc2c(O)c3c(c(O)c2[C@@H](O[C@H]2C[C@H](N)[C@H](O)[C@H](C)O2)C1)C(=O)c1ccccc1C3=O [idarubicin]
inactive: 1 nM -0.73% | 8.33 nM 1.96% | 100 nM -0.94% | 833.33 nM -13.1% | 10000 nM -6.65%

N=C(N)NC(=N)Nc1cccc(Cl)c1 [m-chlorophenylbiguanide]
inactive: 1 nM 4.17% | 8.33 nM 4.54% | 100 nM 0.58% | 833.33 nM -7.74% | 10000 nM -1.2%

CC(=O)S[C@@H]1CC2=CC(=O)CC[C@]2(C)[C@H]2CC[C@@]3(C)[C@@H](CC[C@@]34CCC(=O)O4)[C@H]12 [spironolactone]
inactive: 1 nM -0.66% | 8.33 nM -0.55% | 100 nM -0.37% | 833.33 nM 3.98% | 10000 nM 6.39%

CCCCCCCCCCCCCCCCCC(=O)OC[C@@H](O)[C@H]1OC[C@H](O)[C@H]1O [sorbitan-monostearate]
inactive: 1 nM 0.02% | 8.33 nM -1.4% | 100 nM 1.63% | 833.33 nM 2.62% | 10000 nM -0.38%

CC[C@H](CC#N)OC(=O)N[C@@H](C)c1cccc(NC(=O)Nc2ccc(-c3cnco3)c(OC)c2)c1
inactive: 1 nM 0.48% | 8.33 nM 4.56% | 100 nM 0.06% | 833.33 nM 10.2% | 10000 nM 13.2%

Cc1ccc2cc(-c3c(C)ccc(C(=O)c4c(-c5ccccc5)n(C)n(-c5ccccc5)c4=O)c3N)ccc2n1
active: 10000 nM 43.4%
inactive: 1 nM -0.74% | 8.33 nM -0.19% | 100 nM -0.14% | 833.33 nM 2.1%

CC(C)S(=O)(=O)NC[C@H](C)c1ccc(-c2ccc(CCNS(C)(=O)=O)cc2)cc1 [mibampator]
inactive: 1 nM -0.11% | 8.33 nM -1.29% | 100 nM -1.07% | 833.33 nM 1.62% | 10000 nM 4.07%

NCCCCCC(=O)O [aminocaproic-acid]
inactive: 1 nM -7.62% | 8.33 nM -2.22% | 100 nM 1.68% | 833.33 nM 1.01% | 10000 nM -2.29%

CC[N+](CC)(CCNC(=O)C(=O)NCC[N+](CC)(CC)Cc1ccccc1Cl)Cc1ccccc1Cl [ambenonium]
inactive: 1 nM 0.39% | 8.33 nM -2.16% | 100 nM -1.45% | 833.33 nM 0.75% | 10000 nM 0.34%

COc1ccc(CC(=O)NC(/N=C(\NC#N)Nc2cccc3ncccc23)C(C)(C)C)cc1OC (stereo not given)
inactive: 1 nM -0.32% | 8.33 nM 1.83% | 100 nM 1.99% | 833.33 nM 1.34% | 10000 nM -0.99%

CCCCCCCCCCCCC/C=C/[C@@H](O)[C@@H](N)CO[P@](=O)(O)OCC[N+](C)(C)C [sphingosylphosphorylcholine]
inactive: 1 nM -0.9% | 8.33 nM -2.99% | 100 nM 3.74% | 833.33 nM -2.02% | 10000 nM 3.54%

CCCc1c(OCC(O)COc2ccc3c(=O)cc(C(=O)O)oc3c2CCC)ccc(C(C)=O)c1O (stereo not given)
inactive: 1 nM 3.39% | 8.33 nM -0.15% | 100 nM 3.25% | 833.33 nM 6.19% | 10000 nM 3.02%

O=C1C2C=Nc3ccccc3C2=NN1c1ccc(Cl)cc1 (stereo not given)
inactive: 1 nM 0.17% | 8.33 nM -0.02% | 100 nM 1.99% | 833.33 nM 3.3% | 10000 nM -0.09%

O=Nc1c(-c2c(O)[nH]c3ccccc23)[nH]c2ccccc12 [indirubin-3-monoxime]
inactive: 1 nM 0.43% | 8.33 nM 0.8% | 100 nM 1.06% | 833.33 nM 5.66% | 10000 nM 3.83%

CCOc1cc(C(=O)N2CCC(N3CCN(C)CC3)CC2)ccc1Nc1ncc2c(n1)N(C1CCCC1)c1ccccc1C(=O)N2C
inactive: 1 nM 0.46% | 8.33 nM 1.68% | 100 nM -0.44% | 833.33 nM -1.7% | 10000 nM -0.04%

CCC[C@@H]1CC(=O)N([C@@H](CC)C(N)=O)C1 [Brivaracetam]
inactive: 1 nM -0.93% | 8.33 nM -1.72% | 100 nM -2.91% | 833.33 nM -2.52% | 10000 nM 1.45%

O=C(/C=C/c1ccc(O)c(O)c1)OCCc1ccccc1 [caffeic-acid-phenethyl-ester]
inactive: 1 nM -3.4% | 8.33 nM -2.75% | 100 nM -2.14% | 833.33 nM 2.36% | 10000 nM 7.5%

O=C1[C@@H]2[C@H]3CC[C@H](C3)[C@@H]2C(=O)N1C[C@@H]1CCCC[C@H]1CN1CCN(c2nsc3ccccc23)CC1 [lurasidone]
inactive: 1 nM -0.28% | 8.33 nM 0.05% | 100 nM 1.73% | 833.33 nM 3.11% | 10000 nM -6.2%

CCC(C)n1ncn(-c2ccc(N3CCN(c4ccc(OCC5COC(Cn6cncn6)(c6ccc(Cl)cc6Cl)O5)cc4)CC3)cc2)c1=O (stereo not given) [itraconazole]
inactive: 1 nM 2.52% | 8.33 nM 7.17% | 100 nM 2.54% | 833.33 nM -1.78% | 10000 nM -7.27%

OCC(CO)N[C@H]1C[C@](O)(CO)[C@@H](O)[C@H](O)[C@H]1O [voglibose]
inactive: 1 nM 0.63% | 8.33 nM -8.33% | 100 nM 1.72% | 833.33 nM 2.63% | 10000 nM 2.03%

C[C@@H](N)c1ccc(C(=O)Nc2ccnc3[nH]ccc23)cc1
inactive: 1 nM 0.69% | 8.33 nM -1.06% | 100 nM 0.35% | 833.33 nM -5.51% | 10000 nM -13.4%

COc1ccccc1OCC(O)CO (stereo not given) [guaifenesin]
inactive: 1 nM 1.29% | 8.33 nM 1.07% | 100 nM 0% | 833.33 nM 0.99% | 10000 nM 0.94%

CCCCCCCCN=c1ccn(CCCCCCCCCCn2ccc(=NCCCCCCCC)cc2)cc1 [octenidine]
inactive: 1 nM 0.26% | 8.33 nM 2.35% | 100 nM 0% | 833.33 nM -7.17% | 10000 nM -19.8%

Nc1nc(Nc2ccc(S(N)(=O)=O)cc2)nn1C(=O)c1c(F)cccc1F
inactive: 1 nM 2.48% | 8.33 nM 1.33% | 100 nM 0.15% | 833.33 nM -0.22% | 10000 nM 10.8%

CCn1c(N)c(C(=O)NC)c(=O)c2ccc(C#C[C@@](C)(O)COC)nc21
inactive: 1 nM 0.13% | 8.33 nM -0.62% | 100 nM -1.69% | 833.33 nM 0.68% | 10000 nM 6.9%

CC(=O)NNC(=O)N1Cc2ccccc2Oc2ccc(Cl)cc21
inactive: 1 nM -0.04% | 8.33 nM 1.22% | 100 nM -0.93% | 833.33 nM -0.99% | 10000 nM -2.14%

Oc1cc2c(cc1O)[C@@H]1c3ccc(O)c(O)c3OC[C@]1(O)C2 [hematoxylin]
inactive: 1 nM 1.9% | 8.33 nM 1.95% | 100 nM 0.48% | 833.33 nM 0.52% | 10000 nM 1.62%

Oc1ccc2c(c1)CC[C@H](c1ccccc1)[C@@H]2c1ccc(OCCN2CCCC2)cc1 [lasofoxifene]
inactive: 1 nM -1.63% | 8.33 nM 4.35% | 100 nM 0.8% | 833.33 nM -0.28%
active: 10000 nM 49.6%

N=C(N)c1ccc(N2CCN(C3CCN(CC(=O)O)CC3)CC2)cc1
inactive: 1 nM -1.25% | 8.33 nM 0.6% | 100 nM 0.06% | 833.33 nM -0.33% | 10000 nM 1.5%

CCN1CCN(Cc2ccc(-c3cc4c(N[C@H](C)c5ccccc5)ncnc4[nH]3)cc2)CC1
inactive: 1 nM 1.55% | 8.33 nM 0.57% | 100 nM -1.71% | 833.33 nM -10.4% | 10000 nM -16%

COc1ccc(C(=O)/C(Cc2cc(OC)c(OC)c(OC)c2)=C(\C(=O)O)c2ccc3c(c2)OCO3)cc1
inactive: 1 nM -2.66% | 8.33 nM -0.48% | 100 nM -0.33% | 833.33 nM 1.73%
active: 10000 nM 17.8%

C[C@@H](CN(C)C)CN1c2ccccc2Sc2ccccc21 (racemic) [alimemazine]
inactive: 1 nM -2.63% | 8.33 nM -3.15% | 100 nM -1.76% | 833.33 nM -0.79% | 10000 nM -0.47%

Cc1cccn2c(=O)c(/C=C(\C#N)c3nc4ccccc4s3)c(Oc3ccc(F)cc3)nc12
inactive: 1 nM -2.85% | 8.33 nM 0.91% | 100 nM -1.07% | 833.33 nM -1.93% | 10000 nM -0.23%

CC[C@H](C)n1cc(C)c2c(C(=O)NCc3c(C)cc(C)[nH]c3=O)cc(-c3ccc(N4CCNCC4)nc3)cc21
inactive: 1 nM 1.2% | 8.33 nM 2.76% | 100 nM 2.26% | 833.33 nM 1.5% | 10000 nM -4.63%
